# Source: PubChem BioAssay AID720541 (National Center for Advancing Translational Sciences (NCATS), 2013)
# Among all 1,300 compounds or so, about 420 (32%) were called active. About 32% were inconclusive and are not listed. Calls follow the shape of the dose curve; as a rule, active = well fitted inhibition curve with a large enough effect; inconclusive = small, poorly fitted or top-dose-only effect; inactive = no such curve, though single readings can be large or run the other way. This is one part of the list. Where a call stands in place of a potency, no number is given.
# Target: C-terminal-binding protein 1 (Homo sapiens) (UniProt Q13363)
# Test: qHTS for Inhibitors of the Phosphatase Activity of Eya2: Carboxyl-terminal binding protein (CtBP) Counterscreen for Cherry-picked Compounds; also: nearly all actives have a fitted effect of over 65% in size
# Conditions: purified protein-protein binding, AlphaScreen, 3 h; series mostly up to 46.1 µM
# From the text: The Eya protein family is an essential co-activator of the Six1 transcription factor. Six1 is a developmental gene that is abnormally re-expressed in a large percentage of breast cancers. This over-expression plays a causal role in the initiation and metastatic development of breast cancers. The Eya family of protein is also found to contain a unique HAD phosphatase domain with protein tyrosine phosphatase activity which can potentially play a role in Six1-mediated breast tumorigenesis. Recently, Eya2 is found to dephosphorylate the histone variant H2AX and direct cells towards DNA repair instead of apoptosis in the event of DNA damage.
# A 1536 well format, fluorescence based qHTS assay was developed and used to target the phosphatase activity of Eya2 (AID 488837). In addition, a CtBP counterscreen was developed using the AlphaScreen technology to evaluate compound selectivity to target […]. The data herein reports the activity of the cherry-picked compounds against the CtBP AlphaScreen. Compounds that are active or have > 100 fold selectivity vs. the Eya2 activity were excluded for further characterization. Inactivity is the desired outcome for the CtBP counterscreen.
# NIH Chemical Genomics Center [NCGC]
# NIH Molecular Libraries Probe Centers Network [MLPCN]
# Assay Submitter (PI): Rui Zhao, University of Colorado Denver
# Four microliters of reagent (25 nM GST-E1A, 25 nM CtBP-6x HIS) was dispensed in a 1536 well Greiner plates. Twenty-three nanoliter of test compounds (final concentration of 2.5 nM - 46 uM) and positive control E1A peptide inhibitor (final concentration of 0.14 nM - 4.6 uM) were added to the plates using the Kalypsys pintool equipped with a 1536 pin head. The plates was then incubated at room temperature for 2 hours followed by addition of 1 uL Alpha bead donor / acceptor mix (20 ug/mL final concentration). The assay plates were incubated for additional 1 hour at room temperature and protected from light. The AlphaScreen signal was obtained using the PerkinElmer EnVision plate reader using the 680 nm excitation and 520 - 620 nm emission filters. The data was normalized to the E1A peptide inhibitor for maximum inhibition and DMSO treated wells as negative control.
# Potency is read from the fitted curve at half-maximal effect.
row,SMILES,Potency
1,CN(C)c1ccc(N=Nc2ccccc2)cc1,4.78 µM (active)
2,O=C1NC(=S)NC(=O)C1=Cc1ccc(Br)s1,inactive
3,C=CCN1C(=O)/C(=C/c2ccc(Br)s2)C(=O)NC1=S,inactive
4,C[C@H]1CCC[C@H](O)CCCCCc2cc(O)cc(O)c2C(=O)O1,inactive
5,CCOC(=O)CCCc1cc[c]([Sb](=[O])([OH])[OH])cc1,inactive
6,CNc1ccc2nc3ccccc3[n+](C)c2c1,8.49 µM (active)
7,C=C1C(=O)O[C@@H]2C[C@@H](C)[C@@H]3C=CC(=O)[C@@]3(C)[C@@H](OC(=O)CC(=O)O[C@H]3[C@@H]4C(=C)C(=O)O[C@@H]4C[C@@H](C)[C@@H]4C=CC(=O)[C@]43C)[C@H]12,8.49 µM (active)
8,CCC(COC(=O)c1cc(OC)c(OC)c(OC)c1)(c1ccccc1)N(C)C (stereo not drawn),inactive
9,CC(N)[C@H](O)c1ccc(O)c(O)c1 (stereo partly drawn),inactive
10,O=C1NC(=O)N(c2ccc(Cl)cc2)C(=O)/C1=C\c1ccc(Sc2nc3ccccc3[nH]2)o1,inactive
11,O=C(O)CCCOc1ccc(Cl)cc1Cl,inactive
12,CN(C)c1ccc(C=C2C=CC=C2)cc1,inactive
13,COc1cccc2c1C(=O)c1c(O)c3c(c(O)c1C2=O)C[C@@](O)(C(=O)CO)C[C@@H]3O[C@H]1C[C@H](N)[C@H](OC2CCCCO2)[C@H](C)O1 (stereo partly drawn),7.57 µM (active)
14,N[C@@H](Cc1cc(I)c(O)c(I)c1)C(=O)O,8.49 µM (active)
15,CCOc1ccc(N2C(=O)/C(=C/c3ccc(C)o3)C(=O)NC2=S)cc1,inactive
16,CCOc1cc2c(cc1OCC)-n1cccc1C(c1ccc(F)cc1)NC2 (stereo not drawn),inactive
17,Cc1c(N=Nc2c(O)[nH]c(=O)[nH]c2=O)c(=O)n(-c2ccccc2)n1C,2.13 µM (active)

row,SMILES,Potency
1,COc1ccc(-c2cc(=NCCC(=O)O)c3cc(C)ccc3o2)cc1,10.7 µM (active)
2,O=C(Cc1ccccc1)c1ccccn1,10.7 µM (active)
3,Cc1c(C(=O)c2cccc3ccccc23)c2cccc3c2n1[C@H](CN1CCOCC1)CO3,inactive
4,COC1C(O)C(C)OC(OC2C(Oc3cccc4c(O)c5c(=O)oc6ccc(C)c7c(=O)oc(c34)c5c67)OC(C)C(O)C2O)C1O (stereo not drawn),inactive
5,O=C1NC(=O)N(c2ccc(Br)cc2)C(=O)/C1=C/c1ccsc1,inactive
6,Cc1nc2ccccc2c(=O)n1-c1ccc(Cl)cc1[N+](=O)[O-],inactive
7,COC(=O)C1=C(c2cccc(OCc3ccccc3)c2)C[C@@H]2CC[C@H]1N2C(=O)NCCCc1ccccc1,inactive
8,COc1ccccc1N1CCN(CCc2c[nH]c3cc4c(cc23)OCO4)CC1,13.5 µM (active)
9,Cc1ccc(/C=C2\C(=O)NC(=S)N(c3cccc(F)c3)C2=O)o1,inactive
10,Cc1ccc2c(C)c3ccc4ccccc4c3c[n+]2c1,13.5 µM (active)
11,Cc1cc(/C=C2\C(=O)NC(=O)N(c3ccc(Br)cc3)C2=O)c(C)n1-c1cc(C(=O)O)cc(C(=O)O)c1,inactive
12,COC(=O)C1=C(c2ccc(F)cc2OCc2ccccc2)C[C@@H]2CC[C@H]1N2C(=O)NCc1ccc(N(C)C)cc1,10.7 µM (active)
13,O=C(O)c1cc[c]([Sb](=[O])([OH])[OH])cc1[N+](=O)[O-],inactive
14,CN(C)S(=O)(=O)c1ccc(C(=O)NNc2nc(-c3ccccc3)c3cc(Br)ccc3n2)cc1,8.49 µM (active)
15,COC(=O)C1=C(C)NC(C)=C(C(=O)OC)C1c1ccccc1[N+](=O)[O-],10.7 µM (active)
16,CCOC(=O)c1cc2c(cn1)[C@@H](CCO)NC2,inactive
